Test [1] in a line: Nuclear factor erythroid 2-related factor 2/antioxidant responsive element (Nrf2/ARE) small molecule agonists: qHTS cell viability counter screen in human keratinocytes (AID 1919968; active means well fitted curve in the direction sought with a large enough effect in the repeat runs; an effect the other way counts as inactive or inconclusive; further: nearly all actives have a fitted effect of over 55% in size; further: potency means the concentration at half of the fitted maximal effect). In a few lines:
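Parallel cytotoxicity read: KeratinoSens HaCaT cells, compound treatment 23 h, viability by CellTiter-Fluor fluorescence 1 h post-reagent.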

Test [2] addresses Gonadotropin-releasing hormone receptor (Homo sapiens) (UniProt P30968). Briefly: Human gonadotropin-releasing hormone receptor (GnRHR) small molecule agonists, calcium flux assay in GnRHR-HEK293 cells (AID 1920063). Further: nearly all actives have a fitted effect of over 35% in size. In outline: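 Calcium flux, agonist mode, human GnRHR stably integrated in HEK293; dye 1 h at 37 C before compound; Ex/Em=480/540 kinetic read, 3 min; 15 concentrations, triplicate.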

For test [3], the target named is KiSS-1 receptor (Homo sapiens) (UniProt Q969F8). The experiment in a line: Human kisspeptin (KISS1R) small molecule agonists, calcium flux assay in KISS1R-HEK293 cells (AID 1920064; active means well fitted curve in the direction sought with a large enough effect in the repeat runs; an effect the other way counts as inactive or inconclusive). In outline: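 Triplicate 15-concentration series were applied to dye-loaded human KISS1R HEK293 cells, and agonist-evoked calcium fluorescence was captured for 3 min.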
Test [4] is described as follows: p53 small molecule agonists, cell-based qHTS assay with human liver microsomes (AID 1963577). In a few lines: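 p53RE-bla reporter cells were pre-incubated 5 h at 37 C, then treated with compounds plus human liver microsomes (0.5 mg/mL final) and NADPH (0.5 mg/mL final) for 16 h at 37 C. Beta-lactamase activity was read by LiveBLAzer fluorescence after 2 h at room temperature.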

Test [5] is described as follows: p53 small molecule agonists, cell-based qHTS assay with human liver microsomes: qHTS cell viability counter screen (AID 1963579). Further: nearly all actives have a fitted effect of over 45% in size. Further: potency means the concentration at half of the fitted maximal effect. In a few lines: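 p53RE-bla cells (4,000/well) were pre-incubated 5 h at 37 C, then given compounds in DMSO plus human liver microsomes (0.5 mg/mL final) and NADPH (0.5 mg/mL final) for 16 h at 37 C. Viability was read by CellTiter-Glo luminescence.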

Test [6] is described as follows: p53 small molecule agonists, cell-based qHTS assay with rat liver microsomes: qHTS cell viability counter screen (AID 1963580). Further: nearly all actives have a fitted effect of over 45% in size. In a few lines: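 After the beta-lactamase ratio was read, CellTiter-Glo was added to the same wells and luminescence measured at 30 min; cells had been treated 16 h at 37 C with compounds, rat liver microsomes and NADPH (0.5 mg/mL final each).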

A short description of test [7]: p53 small molecule agonists, cell-based qHTS assay: qHTS cell viability counter screen (AID 1963581). Further: nearly all actives have a fitted effect of over 45% in size. In outline: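 Multiplexed with the reporter read, a CellTiter-Glo step (30 min, room temperature) gauges ATP-based viability of HCT-116 p53RE-bla cells after 16 h compound incubation at 37 C.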
Test [8] concerns the target 5-hydroxytryptamine receptor 2A (Homo sapiens) (UniProt P28223). The experiment in a line: 5-hydroxytryptamine receptor 2A (HTR2A) small molecule antagonists, cell-based qHTS assay (AID 1963586). Further: nearly all actives have a fitted effect of over 45% in size. In a few lines:
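CHO cells stably expressing human HTR2A were plated for 18 h at 37 C, then loaded with calcium dye for 1 h. Compounds were preincubated 5 min at room temperature before DOI (4 nM solution) was added. Kinetic fluorescence was read for 3 min.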

For test [9] the target is unchanged. Briefly: 5-hydroxytryptamine receptor 2A (HTR2A) small molecule agonists, cell-based qHTS assay (AID 1963587). Further: nearly all actives have a fitted effect of over 30% in size. In outline:
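CHO cells stably expressing human HTR2A, plated 18 h, loaded with calcium dye 1 h at 37 C. Agonist mode: compounds added and intracellular calcium fluorescence recorded kinetically for 2 min at 1 sec intervals.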

Test [10] deals with Muscarinic acetylcholine receptor M1 (Homo sapiens) (UniProt P11229). Briefly: Cholinergic receptor muscarinic 1 (CHRM1) small molecule antagonists, cell-based qHTS assay (AID 1963588). Further: nearly all actives have a fitted effect of over 40% in size. In outline:
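Compounds were tested at 15 concentrations in three independent runs. Dye-loaded CHRM1-CHO cells were exposed 5 min at room temperature before stimulation by acetylcholine added at 50nM. Intracellular calcium was read kinetically on FDSS for 3 min.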

Test [11] shares this target. The experiment in a line: Cholinergic receptor muscarinic 1 (CHRM1) small molecule agonists, cell-based qHTS assay (AID 1963589). Further: nearly all actives have a fitted effect of over 35% in size. In a few lines: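 qHTS, 15-point titration, 3 independent runs: compounds pin-transferred onto dye-loaded CHRM1-CHO cells (human M1), calcium fluorescence followed every second to detect agonism.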
Test [12] is described as follows: cAMP Responsive Elements (CRE) small molecule agonists, cell-based qHTS assay (AID 1963590). In a few lines: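 Quantitative HTS for CRE agonists: HEK 293T CRE-bla cells, overnight plating, 3 h compound incubation at 37 C/5% CO2, then 2 h room-temperature LiveBLAzer B/G FRET substrate loading.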
A short description of test [13]: cAMP Responsive Elements (CRE) small molecule antagonists, cell-based qHTS assay (AID 1963591; active means well fitted inhibition curve with a large enough effect in the signal ratio in the repeat runs, not every such curve was filed as active; the % refers to the signal ratio). In a few lines: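 Fluorescence intensity from cleaved LiveBLAzer B/G substrate (2 h, room temperature) quantified CRE-bla activity in HEK 293T cells exposed 3 h to compound with 0.25 uM final NKH477.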
The target of test [14] is Beta-2 adrenergic receptor (Homo sapiens) (UniProt P07550). Briefly: Adrenergic beta2 receptor (ADRB2) small molecule antagonists, cell-based qHTS assay (AID 1963592). Further: series mostly up to about 92 µM; nearly all actives have a fitted effect of over 50% in size. In a few lines: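 Assay format: CHO-ADRB2 cells, 18-20hr seeding at 37C/5% CO2, then compound plus 1nM isoproterenol agonist mix for 0.5hr RT. Homogeneous time-resolved fluorescence cAMP detection after 1hr, expressed as 665/615 nm ratio.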

The target of test [15] is D(2) dopamine receptor (Homo sapiens) (UniProt P14416). The experiment in a line: Dopamine D2 receptor (DRD2) small molecule agonists, cell-based qHTS assay (AID 1963594). Further: nearly all actives have a fitted effect of over 35% in size. In outline:
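HEK293 cells stably expressing human DRD2, pre-treated with PDE inhibitor Ro20-1724 (0.1 mM final) and compound 10 min at room temperature, then stimulated with NKH477 (200nM […]) for 30 min. cAMP read by HTRF (665/620 nm).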

For test [16] the target is unchanged. Briefly: Dopamine D2 receptor (DRD2) small molecule antagonists, cell-based qHTS assay (AID 1963595; active means well fitted inhibition curve with a large enough effect in the signal ratio in the repeat runs, with a control signal flat; the % refers to the signal ratio). In outline:
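HEK293 cells stably expressing DRD2, preincubated with 0.1 mM Ro20-1724 and compounds 10 min, were stimulated with 200 nM NKH477 plus 12 nM quinpirole for 30 min at room temperature; cAMP measured by HTRF (665/620 nm).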

Test [17] is described as follows: p53 small molecule agonists, cell-based qHTS assay with rat liver microsomes (AID 1963578). In a few lines: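 p53RE-bla cells were exposed to compounds together with rat liver microsomes (0.5 mg/mL final) and NADPH (0.5 mg/mL final) for 16 h at 37 C, then read by LiveBLAzer beta-lactamase fluorescence after 2 h at room temperature.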
Test [18] can be described thus: p53 small molecule agonists, cell-based qHTS assay (AID 1963582; active means well fitted activation curve with a large enough effect in the signal ratio in the repeat runs, not every such curve was filed as active; the % refers to the signal ratio). In outline: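 Beta-lactamase reporter cells (p53RE-bla) treated with compounds for 16 h at 37 C; FRET substrate, 2 h, room temperature; fluorescence intensity.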
In test [19] the target is Beta-2 adrenergic receptor (Homo sapiens) (UniProt P07550). Briefly: Adrenergic beta2 receptor (ADRB2) small molecule agonists, cell-based qHTS assay (AID 1963593).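 Further: CHO cells stably overexpressing human ADRB2.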 In outline:
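CHO cells stably over-expressing ADRB2 were plated overnight at 37C, then dosed with compounds plus a stimulation mix containing 100uM IBMX and 25uM Ro-20-1724 for 0.5hr at room temperature. cAMP was measured by HTRF competition, 1hr.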

A short description of test [20]: G protein-coupled receptor (GPCR) small molecule agonists, calcium flux assay: HEK293 wild type cell line counter screen (AID 1920065). In a few lines:
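Non-specific calcium responders were flagged by adding DMSO-dissolved compounds to dye-loaded cells and reading 480/540 nm fluorescence each second for 3 min; ATP served as positive control.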

A number with no mark means an inactive call. Records with an inconclusive call do not appear. Activity calls are given as the source filed them. Unless noted, the call rests on the fitted dose curve.

From PubChem BioAssay (Tox21) come the findings set out here.
On the % scale 0 is the no-effect control and ±100 the full control effect.

Chain of Muscarinic acetylcholine receptor M1 (Homo sapiens) (P11229 whole entry, looked up): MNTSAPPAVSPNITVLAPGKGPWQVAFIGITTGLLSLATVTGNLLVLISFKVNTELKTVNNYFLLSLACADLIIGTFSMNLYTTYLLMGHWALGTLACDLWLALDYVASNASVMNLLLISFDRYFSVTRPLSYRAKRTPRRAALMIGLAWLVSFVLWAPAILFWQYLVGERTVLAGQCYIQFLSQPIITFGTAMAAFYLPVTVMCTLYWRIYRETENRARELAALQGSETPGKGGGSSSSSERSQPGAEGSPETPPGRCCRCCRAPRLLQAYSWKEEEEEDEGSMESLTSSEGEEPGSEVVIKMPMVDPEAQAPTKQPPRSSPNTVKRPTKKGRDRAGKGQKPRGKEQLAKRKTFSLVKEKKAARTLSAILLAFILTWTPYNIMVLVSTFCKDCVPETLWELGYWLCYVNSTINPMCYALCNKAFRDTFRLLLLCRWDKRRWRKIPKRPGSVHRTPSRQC
Chain of KiSS-1 receptor (Homo sapiens) (Q969F8 whole entry, looked up): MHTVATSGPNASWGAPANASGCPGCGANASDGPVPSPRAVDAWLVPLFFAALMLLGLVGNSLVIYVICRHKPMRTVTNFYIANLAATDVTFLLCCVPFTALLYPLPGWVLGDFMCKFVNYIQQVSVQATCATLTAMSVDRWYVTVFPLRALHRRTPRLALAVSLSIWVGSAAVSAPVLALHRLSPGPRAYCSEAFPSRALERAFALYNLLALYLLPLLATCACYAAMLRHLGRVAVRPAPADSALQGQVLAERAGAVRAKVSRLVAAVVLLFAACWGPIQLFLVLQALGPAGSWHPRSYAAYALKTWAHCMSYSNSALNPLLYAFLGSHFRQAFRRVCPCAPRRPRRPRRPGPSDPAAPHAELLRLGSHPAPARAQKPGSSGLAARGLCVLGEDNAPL
Chain of 5-hydroxytryptamine receptor 2A (Homo sapiens) (P28223 whole entry, looked up): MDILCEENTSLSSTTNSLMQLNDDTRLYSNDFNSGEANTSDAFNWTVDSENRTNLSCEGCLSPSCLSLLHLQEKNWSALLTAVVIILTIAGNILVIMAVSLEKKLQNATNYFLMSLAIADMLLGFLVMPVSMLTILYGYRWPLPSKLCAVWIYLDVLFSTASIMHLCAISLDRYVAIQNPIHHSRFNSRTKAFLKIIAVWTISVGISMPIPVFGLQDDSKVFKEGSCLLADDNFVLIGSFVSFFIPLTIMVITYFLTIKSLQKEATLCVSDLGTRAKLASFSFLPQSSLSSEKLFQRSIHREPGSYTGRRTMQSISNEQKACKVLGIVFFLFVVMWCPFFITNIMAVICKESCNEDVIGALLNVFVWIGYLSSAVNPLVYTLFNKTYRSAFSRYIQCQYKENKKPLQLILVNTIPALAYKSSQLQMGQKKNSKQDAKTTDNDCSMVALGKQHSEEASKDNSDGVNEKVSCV
Chain of D(2) dopamine receptor (Homo sapiens) (P14416 whole entry, looked up): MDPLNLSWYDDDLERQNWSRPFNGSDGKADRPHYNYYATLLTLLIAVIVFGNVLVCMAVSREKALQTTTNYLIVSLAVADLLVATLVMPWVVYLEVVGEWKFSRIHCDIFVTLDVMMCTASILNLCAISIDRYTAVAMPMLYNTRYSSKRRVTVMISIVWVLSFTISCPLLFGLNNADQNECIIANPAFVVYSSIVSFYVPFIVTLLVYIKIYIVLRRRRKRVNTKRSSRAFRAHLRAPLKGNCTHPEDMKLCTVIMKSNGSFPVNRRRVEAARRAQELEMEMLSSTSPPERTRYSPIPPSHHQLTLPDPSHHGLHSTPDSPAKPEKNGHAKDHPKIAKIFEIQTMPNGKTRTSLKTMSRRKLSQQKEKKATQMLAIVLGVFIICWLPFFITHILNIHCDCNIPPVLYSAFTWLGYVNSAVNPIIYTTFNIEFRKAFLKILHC
Chain of Beta-2 adrenergic receptor (Homo sapiens) (P07550 whole entry, looked up): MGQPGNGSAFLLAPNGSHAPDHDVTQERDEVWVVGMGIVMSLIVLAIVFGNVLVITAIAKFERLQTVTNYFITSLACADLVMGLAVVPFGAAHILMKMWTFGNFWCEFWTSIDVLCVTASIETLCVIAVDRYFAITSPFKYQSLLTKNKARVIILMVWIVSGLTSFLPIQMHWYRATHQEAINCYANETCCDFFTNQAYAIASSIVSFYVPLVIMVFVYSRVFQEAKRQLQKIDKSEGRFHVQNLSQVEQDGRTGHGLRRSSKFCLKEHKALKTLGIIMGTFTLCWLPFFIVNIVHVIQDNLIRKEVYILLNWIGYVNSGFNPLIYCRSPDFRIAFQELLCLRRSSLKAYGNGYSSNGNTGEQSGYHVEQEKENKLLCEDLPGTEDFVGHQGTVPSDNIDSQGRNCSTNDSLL
Chain of Gonadotropin-releasing hormone receptor (Homo sapiens) (P30968 whole entry, looked up): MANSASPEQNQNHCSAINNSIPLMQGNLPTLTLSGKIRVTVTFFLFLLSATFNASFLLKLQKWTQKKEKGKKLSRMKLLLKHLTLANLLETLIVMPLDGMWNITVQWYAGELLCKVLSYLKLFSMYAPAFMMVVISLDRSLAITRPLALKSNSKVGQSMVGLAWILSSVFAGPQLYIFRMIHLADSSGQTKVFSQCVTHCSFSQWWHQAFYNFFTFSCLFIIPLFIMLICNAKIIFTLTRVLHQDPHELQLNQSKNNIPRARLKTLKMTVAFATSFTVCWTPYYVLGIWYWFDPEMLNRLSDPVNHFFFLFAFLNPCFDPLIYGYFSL

With `O=C(Nc1ccc2c(c1)Cc1ccccc1-2)C(F)(F)F`, the Potency entry in test [1], in test [2], in test [3], in test [4], in [5] and in test [6] was “inactive” throughout. For the same molecule, the Potency entry in test [7], in [8], in test [9], in test [10], in test [11] and in test [12] was “inactive” in each case. Besides, the Potency result in test [13], in test [14], in test [15] and in test [16] was “inactive” in each case.
On to `O=P(c1ccccc1)(c1ccccc1)c1ccccc1`, for which the Potency result in [1], in [2], in [3], in test [4], in test [17] and in test [5] was “inactive” each time. In addition, the Potency result in test [6], in test [7], in test [18], in [8], in test [9] and in test [10] was “inactive” each time. Also, the Potency entry in test [12], in test [13], in test [14], in [15] and in [16] was “inactive” in each case.
Take `NCc1ccccc1`: the Potency entry in [1], in [2], in test [3], in test [17], in test [5] and in test [7] was “inactive” each time. The Potency entry in [8], in [9], in test [10], in [11], in test [12] and in test [13] was “inactive” each time. In addition, the Potency result in [14], in test [19], in test [15] and in test [16] was “inactive” throughout.
For the molecule `O=C(Cl)c1c(Cl)cccc1Cl`, the Potency entry in test [1], in test [2], in test [3], in [5], in test [6] and in [8] was “inactive” in each case. For the same molecule, the Potency result in test [9], in test [10], in [11], in test [13] and in [16] was “inactive” each time.
Consider `CCCCCCCCCC[N+](C)(CCCCCCCCCC)CCC[Si](OC)(OC)OC`, for which the Potency in [1] is 21.7 µM (active); in test [5] it was 36.3 µM (active). Further, the Potency result in test [2], in test [3], in [20], in test [8], in test [10] and in test [14] was “inactive” throughout. For the same molecule, the Potency result in test [15] was “inactive”.
Turning to `CN(C)CC[C@@H](c1ccc(Cl)cc1)c1ccccn1`, the Potency result in test [1], in test [2], in test [3], in test [20], in test [7] and in test [18] was “inactive” in each case. Further, the Potency entry in test [12], in [13], in [14], in [15] and in test [16] was “inactive” throughout.
Regarding `SCCc1cnccn1`, the Potency result in test [1], in test [2], in test [3], in test [4], in [17] and in test [5] was “inactive” throughout. The Potency entry in test [6], in [7], in test [18], in test [8], in test [9] and in [10] was “inactive” in each case. Further, the Potency entry in test [11], in test [12], in test [14], in test [19] and in [16] was “inactive” in each case.
As to `O=CO`, the activity change, negative = cytotoxicity is 0.89% [at 8.39 µM] in test [1] and -6.99% [at 5.99 µM] in [7]. Further, in test [2], the activity change is 0% [at 5.22 µM, stronger effect = higher value]. Besides, the activation in [3] is 4.55% [at 6.97 µM]; in [20], -0.0753% [at 5.23 µM]; in [9], 0.778% [at 7.02 µM]; in test [11], -0.0923% [at 6.97 µM]; in test [12] it was 0.47% [at 8.39 µM]; in test [15], 0.218% [at 8.39 µM]. The activity change, negative = inhibition in test [13] is -5.34% [at 8.39 µM]; in test [14], 1.71% [at 8.39 µM]; in [16], -7.6% [at 8.38 µM].
On to `C=C(C)C(=O)OCCOc1ccccc1`, for which the Potency entry in test [1], in test [2], in [3], in test [5], in test [6] and in test [7] was “inactive” each time. Moreover, the Potency result in test [9], in test [10], in [12], in [14], in test [15] and in [16] was “inactive” each time.
Take `CC1(CO)CN(c2ccccc2)NC1=O` (centres undefined): the Potency result in test [1], in [2], in test [3], in test [4], in [5] and in [6] was “inactive” in each case. In addition, the Potency result in test [7], in [18], in [8], in test [9], in test [10] and in [11] was “inactive” in each case. Also, the Potency result in [12], in [13], in test [14], in test [19], in test [15] and in test [16] was “inactive” throughout.
